Experimental data taken from PubChem BioAssay (NCI).
Compounds without any hit were thinned out: in the full panel of roughly 83,000, 20% have a hit.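 How to read the values: 0–100, growth inhibition (40 = 60% inhibited); 0, no net growth; -100 to 0, cell death (-40 = 40% of starting cells died; -100 = all dead).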 The source made the active and inactive calls. How the source made its calls: active means growth percent below 10; inactive means the rest.

system: HT29 colon; assay: NCI-60 one-dose screen, 48 h (100 = growth as untreated, 0 = no growth, -100 = all killed); conditions: 10 µM

Structure (SMILES)	growth
CCOS(=O)(=O)c1c(C(C)C)cc(C(C)C)cc1C(C)C	112% (inactive)
CC(C)CCN(CCC(C)C)CC(=O)Nc1ccc(S(=O)(=O)c2ccc(NC(=O)CN(CCC(C)C)CCC(C)C)cc2)cc1	10.3% (inactive)
O=C(N/N=C/c1cc([N+](=O)[O-])ccc1O)c1cccc2ccccc12	65.9% (inactive)
COc1cc(Cc2cc(-c3ccccc3)n[nH]c2=O)cc(OC)c1OC	18.3% (inactive)
C1CN(CC2CCC(CN3CCOCC3)O2)CCO1 (centres undefined)	102% (inactive)
Cc1cc(=O)n2nnc3cc(Cl)c(Cl)cc3n12	106% (inactive)
CC(=O)N[C@H](C(=O)N[C@@H](CCCNC(=N)N)C(=O)N[C@@H](CCCCN)C(=O)N[C@@H](CCCNC(=N)N)C(=O)N[C@]1(C)CCCCCC/C=C\CCC[C@@](C)(C(=O)N[C@@H](CCCNC(=N)N)C(=O)N[C@@H](CCC(=O)O)C(=O)N[C@@H](CC(C)C)C(=O)N[C@H](C(=O)N[C@@H](CCC(=O)O)C(N)=O)C(C)C)NC(=O)[C@H](CCC(N)=O)NC(=O)[C@H](CC(C)C)NC(=O)[C@H](CC(C)C)NC(=O)[C@H](CCCNC(=N)N)NC(=O)[C@H](CCCNC(=N)N)NC(=O)[C@H](CC(C)C)NC1=O)C(C)C	15.7% (inactive)
Cc1ccc(/C=C2/C(=O)N(C)c3ccc(S(=O)(=O)Nc4ccc(C(C)(C)C)cc4)cc32)s1	75.7% (inactive)
CC(=O)[C@H]1CC[C@]2(C)[C@@H]1CC[C@@H]1[C@@]3(C)CC(CCC#N)(CCC#N)C(=O)C(C)(C)[C@@H]3CC[C@]12C	98.8% (inactive)
